High-throughput results from PubChem.
Vaccinia Venus: inhibitors of vaccinia virus (Venus reporter). 330,000 compounds, 0.46% hits. Potency, µM (highest dose often 36.5 µM), for the others: top-dose activity change, negative = inhibition, most hits filed as inhibitors. Vaccinia virus Venus reporter expression, fluorescence. AID 720580; calls by dose curve; tested in A549 cells; also: potency is read from the fitted curve at half-maximal effect; nearly all actives have a fitted effect of over 30% in size
FMDV antiviral: blocks foot and mouth disease virus | FMDV antiviral cell-based qHTS | Potency, µM (highest dose often 57.9 µM), inactives show at the top dose activity change, negative = inhibition, actives largely listed as inhibitors | 410,000 compounds, 1.2% hits | AID 1159524; calls by dose curve; tested in HEK293T cells; also: read-out not given here; potency is read from the fitted curve at half-maximal effect; nearly all actives have a fitted effect of over 45% in size
VACV mCherry inh: vaccinia inhibition (mCherry reporter). Vaccinia virus mCherry reporter infection, fluorescence. AID 720579. 310,000 compounds, 0.63% hits. Potency, µM (doses to about 36.5 µM), for inactives: at the highest dose activity change, negative = inhibition, actives largely listed as inhibitors; calls by dose curve; tested in A549 cells; also: potency is read from the fitted curve at half-maximal effect; nearly all actives have a fitted effect of over 35% in size
HCMV antiviral: human cytomegalovirus inhibition | activity change, negative = inhibition, % at 57.5 µM | HFF cells, HCMV-luciferase reporter, 72 h; stronger effect = lower value | 410,000 compounds, 4.5% hits; in the data active = activity change below about -60%; inconclusive = no clear call, values can overlap the other calls; inactive = above about -39%
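Two compound doses tested in HFFs infected with HCMV-luciferase, MOI 1 PFU/cell, 72 h at 37C. Lysate luminescence read with OneGlo; data normalized against buffer-only and 10uM Salinomycin inhibitor controls.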
LASV entry inh: blocks Lassa virus binding to or entry into cells. Lassa virus pseudotype entry inhibition, cell reporter. Potency, µM (series often up to 37.9 µM), for the others: at the top dose activity change, negative = inhibition, usual class: inhibitors. 300,000 compounds, 1.2% hits; calls by dose curve; tested in HEK293 cells; also: potency is read from the fitted curve at half-maximal effect; nearly all actives have a fitted effect of over 50% in size
Marburg entry inh: blocks Marburg virus binding to or entry into cells; Marburg virus pseudotyped entry inhibition, cell reporter; 300,000 compounds, 1.8% hits; Potency, µM (doses to about 37.8 µM), inactives show at the highest dose activity change, negative = inhibition, actives largely listed as inhibitors; calls by dose curve; tested in HEK293 cells; also: potency is read from the fitted curve at half-maximal effect
* hit, by the source's call; i = inactive; ? = inconclusive; / = no result shown; ! = not active in a repeat; [ ] = remark or other dose. Hits are enriched below; roughly 6.5% of the tested compounds scored in any of these assays. % is scaled to controls: 0 for no effect and ±100 for the full control effect.

SMILES	Vaccinia Venus	FMDV antiviral	VACV mCherry inh	HCMV antiviral	LASV entry inh	Marburg entry inh
CC(=O)N1CCc2cc(NC(=O)c3ccc(C)cc3)ccc21	/	0.0%	/	77.2	16.4µM*	?
CSc1ccc(C(=O)C2CCCN(Cc3cc4ccccc4[nH]3)C2)cc1 (stereo not given)	-22.3%	?	?	-8.6	?	3.55µM*
COc1cccc(/C=C2\SC(=S)N(CCCC(=O)Nc3ccc(C(=O)O)cc3)C2=O)c1	16.5%	20.8%	-0.4%	-79.8*	-0.4%[46.1 µM]	-1.5%[46.1 µM]
COC(=O)c1cc(S(=O)(=O)C(C)C)c(S(C)=O)s1 (stereo not given)	?	-17.5%	10µM*	-66.4*	-2.1%[46.1 µM]	11.2µM*
CC(=O)c1cc(C(=O)Nc2cccc(C)c2)c2ccccn12	-10.7%	8.6%	-2.5%	8.7	24.3%[46.1 µM]	/
N/C(=N/O)c1ccccc1N1CCC(Cc2ccccc2)CC1	/	52.4%	/	-90.7*	/	/
COCCN=C1NN=C(c2ccc(NC(C)=O)cc2)CS1	-8.4%	50.6%	-12.6%	-66.8*	/	-16.6%[46.1 µM]
CCNc1ncc2nc(-c3ccc(Cl)cc3)c(=O)n(CCC#N)c2n1	/	-4.7%	/	/	/	/
O=c1c2ccccc2nc(/C=C\c2cccc(Br)c2)n1-c1ccc(O)cc1	-15.1%	-5.3%	-21.9%	-92.0*	?	/
Cc1cc(C)nc(/N=C(\N)Nc2ccc(OCCC(C)C)cc2)n1	?	8.91µM*	?	?	-19.2%	?
O=C(c1cn(C2CCCN(Cc3cc(Cl)ccc3O)C2)nn1)N1CCCCC1 (stereo not given)	-5.8%	-13.8%	-3.1%	/	/	/
CCCCN1C(=O)C(O)(CC(=O)c2ccc(CC)cc2)c2cc(Br)ccc21 (stereo not given)	-1.5%[7.34 µM]	-8.2%	-10.2%[7.34 µM]	-78.8*	5.4%[46.1 µM]	?
CC(C)(C)OC(=O)COc1cc(O)c2c(=O)cc(-c3ccccc3)oc2c1	/	-28.6%	/	?	?	?
CCOc1cc(/C=N/N=C(N)N)ccc1OCc1ccc(Cl)cc1	-21.1%	-21.0%	-1.4%	-24.3	?	?
Cc1cccc(C(=O)N2CCc3cc(CNC(=O)CCc4ccccc4)ccc32)c1	-11.9%	?	i	-21.8	-23.3%[46.1 µM]	/
CN(Cc1ccccc1)C(=O)C1CCN(S(=O)(=O)Cc2ccccc2)CC1	-7.8%	-5.1%	0.5%	8.2	0.3%[46.1 µM]	17.5%[46.1 µM]
Brc1ccc(N=Nc2ccc3ccccc3n2)cc1	-3.2%	10µM*	-0.9%	?	1.12µM*	?
COc1cc(OC)c(-c2c3cc(O)c(=O)cc-3oc3cc(O)c(O)cc23)cc1OC	i	?	i	?	-26.8%	4.61µM*!
COc1ccc(C2CC(=O)N(Cc3ccc(F)cc3)c3ccccc3S2)cc1 (stereo not given)	-9.2%	?	-9.7%	?	/	-9.2%[46.1 µM]
CCCN(CCC)CCCNC(=O)c1cn(C)c2ccc(S(=O)(=O)N(C)C3CCCCC3)cc2c1=O	-5.0%	-1.0%	i	?	?	9.1%[46.1 µM]
COc1ccc(NS(=O)(=O)c2ccc3c(c2)CC(C)N3C(=O)C2CCC2)cc1OC (stereo not given)	-24.6%	?	-24.0%	-78.4*	?	/
CCCC(C)C(=O)Nc1nc(C)c(-c2csc(Nc3ccc(Cl)cc3)n2)s1 (stereo not given)	?	?	?	-80.1*	/	/
CC(C)=CCC/C(C)=C/CO/N=C1/C[C@@H](O)[C@@H](O)[C@@H]2[C@@H]3C(=O)N(Cc4ccc5c(c4)OCO5)C(=O)[C@H]3CC[C@H]12	/	/	/	/	/	-43.7%[14.2 µM]
CCCOc1ccc([C@@H]2C3CN(C(=O)OCC)CC=C3C(C#N)=C(N)C2(C#N)C#N)cc1OC (stereo not given in full)	/	0.0%	/	-21.3	10.3µM*	-0.1%
COc1cc(/C=N/NC(=O)c2cc(-c3cccc(OC(C)C)c3)nc3ccccc23)ccc1O	11.6%	-24.9%	?	-60.6*	3.55µM*	3.55µM*
CC(C)(C)c1ccc(C(=O)NNc2ncccc2-n2cccc2)cc1	/	-9.8%	/	-60.2*	/	/
CC(C)(CN1CCOCC1)NS(=O)(=O)c1ccccc1	-2.7%	1.5%	-26.7%	-29.2	4.0%	-1.0%
COc1ccccc1CC(=O)NCc1csc(-c2cccs2)n1	-5.9%	39.6%	i	18.5	-27.0%	0.9%[14.2 µM]
CCn1c(=O)oc2cc(NC(=O)CCl)ccc21	?	22.4µM*	?	?	?	?
